The whole screen tested about 22,000 compounds, of which about 460 (2.1%) were called active. Another 2% or so got no clear call; they are omitted.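 Rule for the calls: active = mean inhibition across valid replicates above about 65% (limit read from the data); inconclusive = mean under the limit, yet half or more replicates past it; inactive = the rest.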 Many of the other results were omitted from the sample, so actives are more common in it than they were.

The nature of the test: Hedgehog pathway signaling inhibitors, primary screen, luminescence, Shh-LIGHT2 cells, Gli-luciferase (AID 2313).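 Note: pathway switched on by Shh-conditioned medium diluted 1 in 25 in low serum.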 Particulars: Shh-LIGHT2 Gli-luciferase reporter, 30 h; stronger effect = higher value.
Regarding `C[C@@H]1CN([C@H](C)CO)C(=O)c2cccc(NS(=O)(=O)c3ccc(Cl)cc3)c2O[C@@H]1CN(C)Cc1ccc(Oc2ccccc2)cc1`, the inhibition is 23.8% (inactive).
The value for `C[C@H](CO)N1C[C@H](C)[C@H](CN(C)CC2CC2)Oc2ccc(NS(=O)(=O)c3ccccc3)cc2CC1=O` was -5.84% (inactive); that for `CC(=O)Nc1nc2ccccc2s1` was -52.3% (inactive).
Turning to `O=c1n(Cc2ccccc2)c2ccccc2n1Cc1ccccc1`, the inhibition was 96.1% (active).
`COc1ccc(S(=O)(=O)N(C)C[C@H]2Oc3c(NC(=O)Nc4ccc5c(c4)OCO5)cccc3C(=O)N([C@H](C)CO)C[C@@H]2C)cc1`: the inhibition is 18.1% (inactive).
Take `Cc1noc(C)c1NC(=O)Nc1cccc2c1O[C@@H](CN(C)C(=O)Nc1ccc(C(F)(F)F)cc1)[C@@H](C)CN([C@@H](C)CO)C2=O`: the inhibition was 1.09% (inactive).
Take `C[C@@H]1CN([C@H](C)CO)C(=O)Cc2cc(NS(=O)(=O)c3ccc(Cl)cc3)ccc2O[C@@H]1CN(C)C`: the inhibition was -10.8% (inactive).
For the compound `C[C@@H]1CN([C@H](C)CO)C(=O)c2cccc(NS(=O)(=O)c3ccc(F)cc3)c2O[C@H]1CN(C)Cc1ccc(Oc2ccccc2)cc1`, the inhibition is 23.1% (inactive).
Under `O=C1C=C(SCC(=O)c2ccccc2)SC(c2ccc(Cl)cc2)C1` (stereo not drawn) stands 82.7% (active); under `C[C@@H]1CN([C@@H](C)CO)C(=O)c2cccc(NC(=O)NC3CCCCC3)c2O[C@@H]1CN(C)CC1CCCCC1`, -35.3% (inactive).
As to `COc1ccc(S(=O)(=O)Nc2cccc3c2O[C@@H](CN(C)C(=O)Nc2ccccc2)[C@@H](C)CN([C@H](C)CO)C3=O)cc1`, the inhibition was 2.98% (inactive).
As to `Cc1ccc(S(=O)(=O)Nc2cccc3c2O[C@@H](CN(C)S(=O)(=O)c2c(C)noc2C)[C@@H](C)CN([C@H](C)CO)C3=O)cc1`, the inhibition is -7.42% (inactive).
Regarding `Cc1ccc(S(=O)(=O)Nc2cccc3c2O[C@@H](CN(C)S(=O)(=O)c2ccc(C)cc2)[C@H](C)CN([C@@H](C)CO)C3=O)cc1`, the inhibition is -18.7% (inactive).
For `C[C@@H]1O[C@@H](Oc2cc(O)c3c(=O)c(O[C@@H]4O[C@@H](C)[C@H](O)[C@@H](O)[C@H]4O)c(-c4ccc(O)cc4)oc3c2)[C@H](O)[C@H](O)[C@H]1O`, the inhibition was -11.3% (inactive).
For `C[C@@H]1CN([C@@H](C)CO)C(=O)c2cc(NC(=O)c3ccncc3)ccc2O[C@@H]1CN(C)Cc1ccncc1`, the inhibition was 9.73% (inactive).
As for `Oc1ccc(CN2CCCC2)c2cccnc12`, the inhibition was 85% (active).
For the compound `CC(C)NC(=O)Nc1ccc2c(c1)C(=O)N([C@H](C)CO)C[C@H](C)[C@@H](CN(C)CC1CCCCC1)OCCCC[C@@H](C)O2`, the inhibition is -21.5% (inactive).
In the case of `C=C1C(=O)O[C@H]2C3=C(C)C[C@H](OC(C)=O)C[C@]3(C)CC[C@@H]12`, the inhibition was -2.37% (inactive).
Under `Cc1ccc(S(=O)(=O)N(C)C[C@H]2Oc3c(NS(=O)(=O)c4ccc(Cl)cc4)cccc3C(=O)N([C@H](C)CO)C[C@@H]2C)cc1` stands -17.4% (inactive); under `Cc1cccc(NC(=O)c2ccc(C)c(S(=O)(=O)N3CCCC3)c2)c1`, -48.9% (inactive).
The value for `CCOC(=O)c1cc2ccccc2nc1C` was -33.8% (inactive); that for `COc1ccc(CNC(=O)c2c(C)oc3c2cc(OC(C)=O)c2ccccc23)cc1` was -2.05% (inactive); that for `C[C@@H]1CN([C@H](C)CO)C(=O)c2cc(NS(=O)(=O)c3ccc(F)cc3)ccc2O[C@H]1CN(C)C(=O)Nc1cccc2ccccc12` was -17% (inactive).
With `O=C(c1ccccc1)c1cnn(-c2ccc(Cl)cc2)n1`, the inhibition is 79.3% (active).
Consider `C=C1CCC2C(C)(C)C(O)CCC2(C)C1CC/C(C)=C/C(=O)O` (stereo not drawn), for which the inhibition is 4.62% (inactive).
Consider `COc1cc([C@H]2OC[C@H]3[C@@H]2CO[C@@H]3c2cc(OC)c(O[C@@H]3O[C@H](CO)[C@@H](O)[C@H](O)[C@H]3O)c(OC)c2)cc(OC)c1O`, for which the inhibition is 2.06% (inactive).
On to `CCOC(=O)c1nnn2c3ccccc3c(=O)n(C)c12`, for which the inhibition was -16.2% (inactive).
`CC(C)(O)C1=CCC23COC(C2)C(O)(C(=O)O)CCC13` (stereo not drawn): the inhibition is 12.8% (inactive).
For `C[C@@H]1CN([C@H](C)CO)C(=O)c2cccc(NC(=O)Nc3ccc4c(c3)OCO4)c2O[C@H]1CN(C)C(=O)Nc1ccc(F)cc1`, the inhibition is -8.45% (inactive).
As for `C[C@H]1CN([C@@H](C)CO)C(=O)c2cccc(NC(=O)Nc3ccccc3)c2O[C@H]1CN(C)S(=O)(=O)c1ccc(Cl)cc1`, the inhibition was 108% (active).
The value for `Cc1ccc(S(=O)(=O)Nc2ccc3c(c2)C(=O)N([C@H](C)CO)C[C@H](C)[C@H](CN(C)S(=O)(=O)c2ccc(F)cc2)OCCCC[C@@H](C)O3)cc1` was -17.8% (inactive).
Regarding `CC(C)NC(=O)Nc1ccc2c(c1)C(=O)N([C@@H](C)CO)C[C@@H](C)[C@H](CN(C)Cc1ccc(C(=O)O)cc1)O2`, the inhibition is -19.8% (inactive).
Regarding `C=C1C(=O)OC2/C=C(\C)CC3C=C(CC/C=C(\C)CCC12)C(=O)O3` (stereo not drawn), the inhibition is 39.9% (inactive).
The value for `CCC/C=C/C(=O)OC1C(O)C23C(O)OC4(CCC5C6(C)CCC(OC7OC(C(=O)O)C(O)C(OC8OC(CO)C(O)C(O)C8OC8OC(C)C(O)C(O)C8OC8OCC(O)C(O)C8O)C7OC7OC(CO)C(O)C(O)C7O)C(C)(C)C6CCC5(C)C4(C)CC2OC(C)=O)C3CC1(C)C` (stereo not drawn) was 104% (active).
As to `O=C(NCCN1CCCCC1)Nc1cccc2ccccc12`, the inhibition is 48.1% (inactive).
With `C[C@@H]1CN([C@H](C)CO)C(=O)c2cccc(NS(=O)(=O)c3cn(C)cn3)c2O[C@H]1CN(C)Cc1ccc(C(=O)O)cc1`, the inhibition is 24.8% (inactive).
For the compound `CS(=O)(=O)c1sc(C(=O)NC(=S)Nc2ccc(OC(F)(F)F)cc2)c2c1C=CCC2`, the inhibition was 42.2% (inactive).
The value for `COc1ccc(S(=O)(=O)Nc2ccc3c(c2)CC(=O)N([C@H](C)CO)C[C@H](C)[C@H](CN(C)CC2CC2)O3)cc1` was -6.58% (inactive).
For `O=C1c2ccccc2C(=O)N1CC1OCc2ccccc2CO1`, the inhibition is -41.8% (inactive).
Regarding `COc1ccc(S(=O)(=O)N(C)C[C@H]2Oc3ccc(NC(=O)Nc4c(C)noc4C)cc3C(=O)N([C@@H](C)CO)C[C@@H]2C)cc1`, the inhibition was 14.6% (inactive).
Take `Cc1ccc(C(=O)c2coc3ccc(O)c(CN(C)C)c23)cc1`: the inhibition was 38.9% (inactive).
For `O=S(=O)(NCCc1ccccc1)c1ccccc1`, the inhibition is -19.7% (inactive).
Take `CCCN(C)C[C@@H]1OCCCC[C@@H](C)Oc2ccc(NS(=O)(=O)c3c(C)noc3C)cc2C(=O)N([C@H](C)CO)C[C@@H]1C`: the inhibition was 35.2% (inactive).
Regarding `CC(C)NC(=O)N(C)C[C@@H]1Oc2ccc(N(C)C)cc2C(=O)N([C@@H](C)CO)C[C@H]1C`, the inhibition is -15.2% (inactive).
For `Cc1ccoc1CC[N+](C)(C)C`, the inhibition was -11.8% (inactive).
Take `C[C@@H]1CN([C@@H](C)CO)C(=O)c2cccc(NC(=O)Nc3ccc(F)cc3)c2O[C@H]1CN(C)Cc1ccc(-c2ccccc2)cc1`: the inhibition is 2.55% (inactive).
Consider `Cc1ccc(Nc2nc(C)cc(C)c2C(N)=O)cc1`, for which the inhibition is -37.3% (inactive).
For `COc1ccc(S(=O)(=O)N(C)C[C@@H]2Oc3ccc(NC(=O)CCN4CCOCC4)cc3CC(=O)N([C@@H](C)CO)C[C@@H]2C)cc1`, the inhibition was 12.6% (inactive).
The value for `C[C@@H]1CCCCO[C@H](CN(C)S(=O)(=O)c2ccc(Cl)cc2)[C@@H](C)CN([C@H](C)CO)C(=O)c2cc(NC(=O)Nc3ccc4c(c3)OCO4)ccc2O1` was -3.15% (inactive); that for `C=C1C2=CC(=O)O[C@@H](c3ccoc3)[C@]2(C)CCC1[C@@]1(C)C=CC(=O)C(C)(C)[C@@H]1CC(=O)OC` (stereo partly drawn) was -0.584% (inactive).
The value for `CCOc1cc(/C=C2\SCOC2=O)ccc1O` was -11.1% (inactive); that for `COc1ccc(S(=O)(=O)Nc2ccc3c(c2)CC(=O)N([C@H](C)CO)C[C@@H](C)[C@@H](CN(C)S(=O)(=O)c2ccc(F)cc2)O3)cc1` was -24.3% (inactive); that for `O=C1C(c2ccccc2)CCCC1c1ccccc1` (stereo not drawn) was 22.1% (inactive).
Under `C[C@@H]1O[C@@H](O[C@H]2[C@@H](Oc3cc(O)c4c(c3)O[C@H](c3ccc(O)cc3)CC4=O)O[C@H](CO)[C@@H](O)[C@@H]2O)[C@H](O)[C@H](O)[C@H]1O` stands -8.61% (inactive); under `C[C@@H]1CN([C@H](C)CO)C(=O)c2cccc(NC(=O)NC3CCCCC3)c2O[C@@H]1CN(C)CC1CCCCC1`, 23.2% (inactive).
As for `COC(=O)c1sc(SC)c(-c2ccn(S(=O)(=O)c3ccc(Cl)cc3)n2)c1C`, the inhibition is 14.7% (inactive).
As for `C[C@H](CO)N1C[C@H](C)[C@H](CN(C)Cc2ccc3c(c2)OCO3)Oc2c(cccc2N(C)C)C1=O`, the inhibition was -27.6% (inactive).
As to `C[C@@H]1CN([C@@H](C)CO)C(=O)c2cc(NC(=O)Nc3ccc(C(F)(F)F)cc3)ccc2O[C@@H]1CN(C)Cc1ccncc1`, the inhibition is 10.7% (inactive).
Take `CCC(=O)O[C@]1(C(=O)CCl)[C@@H](C)CC2C3CCC4=CC(=O)C=C[C@]4(C)[C@@]3(F)[C@@H](O)C[C@@]21C` (stereo partly drawn): the inhibition was 79.4% (active).
Under `COc1ccc(NC(=O)Nc2ccc3c(c2)CC(=O)N([C@@H](C)CO)C[C@@H](C)[C@@H](CN(C)Cc2ccc(Cl)c(Cl)c2)O3)cc1` stands 38.8% (inactive); under `C[C@@H]1CN([C@H](C)CO)C(=O)c2cc(NC(=O)CCN3CCOCC3)ccc2O[C@H]1CN(C)Cc1ccc(Oc2ccccc2)cc1`, -15% (inactive).
As to `Cc1noc(C)c1NC(=O)Nc1ccc2c(c1)CC(=O)N([C@H](C)CO)C[C@@H](C)[C@@H](CN(C)S(=O)(=O)c1ccc(Cl)cc1)O2`, the inhibition was -13.6% (inactive).
As for `Cc1noc(C)c1S(=O)(=O)N(C)C[C@@H]1Oc2c(NS(=O)(=O)c3cn(C)cn3)cccc2C(=O)N([C@H](C)CO)C[C@@H]1C`, the inhibition was -16% (inactive).
In the case of `C[C@@H]1CN([C@H](C)CO)C(=O)c2cccc(NC(=O)c3nc4ccccc4s3)c2O[C@H]1CN(C)S(=O)(=O)c1ccc(Cl)cc1`, the inhibition is 11% (inactive).
Under `Cc1onc(-c2c(Cl)cccc2Cl)c1C(=O)N=S(C)(C)=O` stands -19% (inactive).
In the case of `Cc1ccc(S(=O)(=O)Nc2ccc3c(c2)C(=O)N([C@H](C)CO)C[C@H](C)[C@@H](CN(C)S(=O)(=O)c2cccs2)O3)cc1`, the inhibition is -5.89% (inactive).
Turning to `C[C@@H]1CN([C@H](C)CO)C(=O)Cc2cc(NC(=O)Nc3ccccc3)ccc2O[C@H]1CN(C)Cc1ccc(Cl)c(Cl)c1`, the inhibition is -42% (inactive).
For `O=C(O)c1ccc(NS(=O)(=O)c2ccc3c4c(cccc24)C(=O)N3)cc1`, the inhibition was -9.19% (inactive).
